# Assay results published in the supplement of paper PMC10338343.
# ± gives the standard deviation.
# Columns and labels:
# [1] = tested on: MILI (PIWIL2) piRISC loaded with piRNA #1 (26 nt); assay: pre-steady-state target cleavage rate (min^-1); guide: piRNA #1 5'p-UGAGGUAGUAGGUUGUAUAGUAUCCA; higher = faster piRNA-guided slicing of the target; details: auxiliary factor: 500 nM mouse GTSF1
# Outline: (§1)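 Cleave-'n-Seq used a transcribed, DNA-blocked target RNA library at 0.1 nM and active affinity-purified piRISC with one synthetic guide at 1 nM, with or without 500 nM GTSF1 partner protein, in HEPES–potassium acetate buffer at 33 °C for 0–8 or 0–960 min. Uncleaved targets were sequenced and normalised to depth and to weakly complementary targets, and three trials were pooled with k3 capped at 0.0001 min^-1. The pre-steady-state cleavage rate was estimated by a burst-and-steady-state fit.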
# [2] = tested on: EfPiwi piRISC loaded with piRNA #1 (26 nt); assay: pre-steady-state target cleavage rate (min^-1); auxiliary factor: 500 nM Ephydatia muelleri Gtsf1; guide: piRNA #1 5'p-UGAGGUAGUAGGUUGUAUAGUAUCCA; MIWI and MILI are mouse PIWI proteins and EfPiwi is from a freshwater sponge; tags in brackets are library labels; higher = faster piRNA-guided slicing of the target
# Outline: as §1
sequence,measurement,setting,value
GGAGACGAUACUAUACAACCUACAACCUGA,pre-steady-state target cleavage rate,[1],0.0121 ± 0.0074
same,pre-steady-state target cleavage rate,[2],0.00441 ± 0.0022
GGAGUGGAUACUAUACAACCUACUACCUCCA,pre-steady-state target cleavage rate,[1],0.223 ± 0.011
same,pre-steady-state target cleavage rate,[2],0.274 ± 0.077
GGAGACGAUUCUAUACAUCCUACUACCUCA,pre-steady-state target cleavage rate,[1],0.267 ± 0.018
same,pre-steady-state target cleavage rate,[2],0.00332 ± 0.0024
GGAGACCAUACUAUACAUCCUACUACGUCA,pre-steady-state target cleavage rate,[1],0.158 ± 0.027
same,pre-steady-state target cleavage rate,[2],0.00585 ± 0.0034
GGAGUGGAUUGAAUACAACCUACUACCUCA,pre-steady-state target cleavage rate,[1],0.0713 ± 0.0073
same,pre-steady-state target cleavage rate,[2],0.00637 ± 0.0044
GGAGUGGAUACUAUACAACCUACUACUCA,pre-steady-state target cleavage rate,[1],0.0385 ± 0.0084
same,pre-steady-state target cleavage rate,[2],0.00563 ± 0.0029
GGAGACGAUACUAUACAUCCUACUACCACA,pre-steady-state target cleavage rate,[1],0.334 ± 0.021
same,pre-steady-state target cleavage rate,[2],0.0049 ± 0.0017
GGAGACCUAACUAUACAACCUACUACCUACA,pre-steady-state target cleavage rate,[1],0.165 ± 0.023
same,pre-steady-state target cleavage rate,[2],0.00795 ± 0.0042
GGAGACCAUACUAUACAACCUACUACCGCA,pre-steady-state target cleavage rate,[1],0.203 ± 0.025
same,pre-steady-state target cleavage rate,[2],0.00689 ± 0.0023
GGAGAGGAUACUAUACAAGCUACAACCUCA,pre-steady-state target cleavage rate,[1],0.0872 ± 0.017
same,pre-steady-state target cleavage rate,[2],0.00258 ± 0.0015
GGAGAGGAUAGCUAUACAACCUACUACCUCA,pre-steady-state target cleavage rate,[1],0.035 ± 0.0046
same,pre-steady-state target cleavage rate,[2],0.0146 ± 0.0073
GGAGACGAUACUAUACAACCUACUACCUUCA,pre-steady-state target cleavage rate,[1],0.194 ± 0.018
same,pre-steady-state target cleavage rate,[2],0.0163 ± 0.0063
GGAGACCAAUCUAUACAACCUACUACCUCA,pre-steady-state target cleavage rate,[1],0.117 ± 0.02
same,pre-steady-state target cleavage rate,[2],0.0121 ± 0.0056
GGAGACCUAUCUAUACAACCUACUACCUCC [g2:g20:cont:t1C],pre-steady-state target cleavage rate,[1],0.106 ± 0.011
same,pre-steady-state target cleavage rate,[2],0.0049 ± 0.0034
GGAGACCAUACUAUACAACCUACUAGGAGA [g6:g23:cont:t1A],pre-steady-state target cleavage rate,[1],0.00402 ± 0.0038
same,pre-steady-state target cleavage rate,[2],0.00788 ± 0.0042
GGAGACCUAUCUAUACAACCUACUACGUCA,pre-steady-state target cleavage rate,[1],0.0507 ± 0.008
same,pre-steady-state target cleavage rate,[2],0.00352 ± 0.0031
GGAGACCUUACUAUACAUCCUACUACCACA,pre-steady-state target cleavage rate,[1],0.246 ± 0.02
same,pre-steady-state target cleavage rate,[2],0.0038 ± 0.0032
GGAGACCUAACUAUACAACCUACUACCCA,pre-steady-state target cleavage rate,[1],0.0749 ± 0.027
same,pre-steady-state target cleavage rate,[2],0.00326 ± 0.0026
GGAGUGGAUACUAUUCAACCUACUACGUCA,pre-steady-state target cleavage rate,[1],0.0439 ± 0.0069
same,pre-steady-state target cleavage rate,[2],0.00281 ± 0.0015
GGAGAGGAUACUAUAUCAACCUACUACCUCA,pre-steady-state target cleavage rate,[1],0.107 ± 0.0098
same,pre-steady-state target cleavage rate,[2],0.0145 ± 0.0066
GGAGACCUUACUAUCCAACCUACUACCUCA,pre-steady-state target cleavage rate,[1],0.17 ± 0.018
same,pre-steady-state target cleavage rate,[2],0.0791 ± 0.034
GGAGACCAUACUAUAACAACCUACUACCUCA,pre-steady-state target cleavage rate,[1],0.133 ± 0.012
same,pre-steady-state target cleavage rate,[2],0.00662 ± 0.0038
GGAGACCAUACUAUACAUCCUACAACCUCA,pre-steady-state target cleavage rate,[1],0.208 ± 0.019
same,pre-steady-state target cleavage rate,[2],0.00248 ± 0.0024
GGAGACGAUACUAUACAAGCUAGUACCUCA,pre-steady-state target cleavage rate,[1],0.105 ± 0.028
same,pre-steady-state target cleavage rate,[2],0.00387 ± 0.002
GGAGACCUUACCUAUACAACCUACUACCUCA,pre-steady-state target cleavage rate,[1],0.0629 ± 0.016
same,pre-steady-state target cleavage rate,[2],0.0117 ± 0.0057
GGAGACGAUACUCAUACAACCUACUACCUCA,pre-steady-state target cleavage rate,[1],0.198 ± 0.02
same,pre-steady-state target cleavage rate,[2],0.0151 ± 0.0063
GGAGACGAUACUAUACAUCCAACUACCUCA,pre-steady-state target cleavage rate,[1],0.00801 ± 0.0028
same,pre-steady-state target cleavage rate,[2],0.00562 ± 0.0029
GGAGAGGUUACUAUACAAGCUACUACCUCA,pre-steady-state target cleavage rate,[1],0.0739 ± 0.012
same,pre-steady-state target cleavage rate,[2],0.0046 ± 0.0021
GGAGAGGAUACUACUACAACCUACUACCUCA,pre-steady-state target cleavage rate,[1],0.15 ± 0.016
same,pre-steady-state target cleavage rate,[2],0.00619 ± 0.0042
GGAGUGGAUACAAUACAACCUACUAGCUCA,pre-steady-state target cleavage rate,[1],0.0614 ± 0.0087
same,pre-steady-state target cleavage rate,[2],0.00216 ± 0.0014
GGAGACCAUACUAUACAACCUACUACCUA,pre-steady-state target cleavage rate,[1],0.125 ± 0.016
same,pre-steady-state target cleavage rate,[2],0.0149 ± 0.0065
GGAGACCAUACUAUACAACCCACUACCUCA,pre-steady-state target cleavage rate,[1],0.0223 ± 0.0041
same,pre-steady-state target cleavage rate,[2],0.0058 ± 0.0024
GGAGACCUAACUAUACAACCUGCUACCUCA,pre-steady-state target cleavage rate,[1],0.0157 ± 0.0084
same,pre-steady-state target cleavage rate,[2],0.0127 ± 0.005
GGAGACCAUACAAUACAACCUACUACCUGA,pre-steady-state target cleavage rate,[1],0.12 ± 0.019
same,pre-steady-state target cleavage rate,[2],0.00286 ± 0.0028
GGAGACCUAACUAUACAACCUACUACCCCA,pre-steady-state target cleavage rate,[1],0.195 ± 0.058
same,pre-steady-state target cleavage rate,[2],0.00474 ± 0.0039
GGAGUGGUUACUAUACAACCUACUACCACA,pre-steady-state target cleavage rate,[1],0.0961 ± 0.0098
same,pre-steady-state target cleavage rate,[2],0.00384 ± 0.0022
GGAGACCUAACUAUACAACAUACUACCUCA,pre-steady-state target cleavage rate,[1],0.0407 ± 0.0099
same,pre-steady-state target cleavage rate,[2],0.00659 ± 0.0046
GGAGACCUAACUAUACAACGUACUACCACA,pre-steady-state target cleavage rate,[1],0.0131 ± 0.0058
same,pre-steady-state target cleavage rate,[2],0.0055 ± 0.0049
GGAGACCUAACUAUACAACCUACUACCAGA,pre-steady-state target cleavage rate,[1],0.124 ± 0.035
same,pre-steady-state target cleavage rate,[2],0.00445 ± 0.0031
GGAGACCAUACUAUACAACCUACUAUCUCA,pre-steady-state target cleavage rate,[1],0.136 ± 0.013
same,pre-steady-state target cleavage rate,[2],0.00899 ± 0.0033
GGAGACCUAGCUAUACAACCUACUACCUCA,pre-steady-state target cleavage rate,[1],0.0862 ± 0.027
same,pre-steady-state target cleavage rate,[2],0.00604 ± 0.0058
GGAGAGGAUACUAUACAAGCUACUAGCUCA,pre-steady-state target cleavage rate,[1],0.0601 ± 0.013
same,pre-steady-state target cleavage rate,[2],0.00266 ± 0.0018
GGAGUGGAUACUAUACUACCUACUACCACA,pre-steady-state target cleavage rate,[1],0.143 ± 0.013
same,pre-steady-state target cleavage rate,[2],0.0024 ± 0.0017
GGAGUGGAUACUAUACAUCGUACUACCUCA,pre-steady-state target cleavage rate,[1],0.0624 ± 0.0061
same,pre-steady-state target cleavage rate,[2],0.0051 ± 0.0023
GGAGACCAUACUAUACAACCUACAACCUGA,pre-steady-state target cleavage rate,[1],0.0179 ± 0.0095
same,pre-steady-state target cleavage rate,[2],0.00439 ± 0.0042
GGAGACCUAACUACUACAACCUACUACCUCA,pre-steady-state target cleavage rate,[1],0.107 ± 0.026
same,pre-steady-state target cleavage rate,[2],0.00946 ± 0.0059
